For six compounds, outcome and AC50 results are on record in PubChem BioAssay (EPA / NIEHS).

Where “and” joins values, the source holds several entries; their conditions need not be identical. Equal entries are not always repeated. Records with an inconclusive call do not appear. Some structures have more than one record in an assay (separate samples or runs), and their calls can disagree. Calls of active or inactive are those of the source. How the source made its calls, unless noted: active means hit-call score of the fitted dose curve at least 0.9, where 1 is the maximum; inactive means score below 0.9.

Read-out in one assay: CD40, CD40 (gene 958)
The assay can be described thus: BSK_IMphg_CD40: BioMAP Diversity Plus: IMphg Assay for CD40 Biomarker Activity (AID 2284288). Particulars: primary human endothelial cells with macrophages. Summed up: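 Venular endothelial cells co-cultured with macrophages (human primary), CD40 measured by ELISA 24 h after dosing. Positive-direction fit vs DMSO baseline; cytotoxicity tracked by SRB total-protein staining in parallel cultures.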

Read-out in assay [1]: TIMP metallopeptidase inhibitor 2 (TIMP2), TIMP2 (gene 7077)
The assay can be described thus: BSK_hDFCGF_TIMP2: BioMAP Diversity Plus: hDFCGF Assay for TIMP metallopeptidase inhibitor 2 (TIMP2) Biomarker Activity (AID 2284289). Particulars: primary human foreskin fibroblasts. A digest of the protocol:
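Primary human foreskin fibroblasts in the hDFCGF system, dosed for 24 h; TIMP-2 level measured by ELISA, fitted in the positive direction against DMSO; cytotoxicity checked in parallel by sulforhodamine B total protein staining.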

Read-out in assay [2]: Interleukin-1 alpha (IL1a), IL1A (gene 3552)
The assay can be described thus: BSK_IMphg_IL1a: BioMAP Diversity Plus: IMphg Assay for Interleukin-1 alpha (IL1a) Biomarker Activity (AID 2284290). Conditions: primary human endothelial cells with macrophages. A digest of the protocol:
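Human venular endothelial cells co-cultured with macrophages, IMphg system. IL-1α is measured by ELISA 24 h after dosing and fitted in the positive direction against DMSO. Cytotoxicity is assessed by SRB staining of parallel cultures.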

Read-out in assay [3]: E-selectin (Homo sapiens) (UniProt P16581)
The assay can be described thus: BSK_IMphg_ESelectin: BioMAP Diversity Plus: IMphg Assay for Eselectin Biomarker Activity (AID 2284291). Particulars: primary human endothelial cells with macrophages. A digest of the protocol:
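Human venular endothelial cell–macrophage co-culture, E-selectin measured by ELISA 24 h after chemical dosing. Signal fitted in the positive direction against DMSO as negative control and baseline.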

Assay [4] in a line: BSK_IMphg_SRB: Viability Assessment in the BioMAP Diversity Plus: IMphg Assay (AID 2284292).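 Further: measured one day after compound addition.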 Conditions: primary human endothelial cells with macrophages. Summed up: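 Human venular endothelial cells with macrophages, 24 h after chemical dosing; total protein by 0.1% SRB staining after 10% TCA fixation, read at 560 nm. Positive-direction fitting versus DMSO baseline.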
Read-out in assay [5]: Macrophage colony-stimulating factor (MCSF), CSF1 (gene 1435)
The assay can be described thus: BSK_IMphg_MCSF: BioMAP Diversity Plus: IMphg Assay for Macrophage colony-stimulating factor (MCSF) Biomarker Activity (AID 2284293). Conditions: primary human endothelial cells with macrophages. A digest of the protocol: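 Co-culture of human venular endothelial cells and macrophages, 24 hours of chemical exposure. M-CSF quantified by ELISA, with parallel SRB total-protein staining for cytotoxicity; activity fitted relative to DMSO.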

Read-out in assay [6]: Interleukin-10 (IL10), IL10 (gene 3586)
The assay can be described thus: BSK_IMphg_IL10: BioMAP Diversity Plus: IMphg Assay for Interleukin-10 (IL10) Biomarker Activity (AID 2284294). Particulars: primary human endothelial cells with macrophages. A digest of the protocol:
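Human venular endothelial cells cocultured with macrophages, dosed 24 h; IL-10 measured by ELISA, activity relative to DMSO. Cytotoxicity assessed in parallel cultures by sulforhodamine B total-protein staining.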

Assay [7] can be described thus: BSK_IMphg_SRB.Mphg: Macrophage Viability Assessment in the BioMAP Diversity Plus: IMphg Assay (AID 2284295). Particulars: primary human endothelial cells with macrophages. A digest of the protocol:
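Venular endothelial cells co-cultured with macrophages, read 24 h after dosing. Total protein measured by 0.1% SRB staining after 10% TCA fixation, absorbance at 560 nm. Fitted in positive direction against DMSO baseline.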

Read-out in assay [8]: Thrombomodulin, THBD (gene 7056)
The assay can be described thus: BSK_LPS_Thrombomodulin: BioMAP Diversity Plus: LPS Assay for Thrombomodulin Biomarker Activity (AID 2284296). Conditions: primary human HUVEC with PBMC. Summed up: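 Human umbilical vein endothelial cells co-cultured with PBMC and stimulated with LPS; cell-surface thrombomodulin measured by ELISA 24 hours after compound. Gain or loss versus DMSO; cytotoxicity checked by SRB staining in parallel cultures.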

Read-out in another assay: CD69, CD69 (gene 969)
The assay can be described thus: BSK_LPS_CD69: BioMAP Diversity Plus: LPS Assay for CD69 Biomarker Activity (AID 2284303). Conditions: primary human HUVEC with PBMC. Summed up:
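Human umbilical vein endothelial cells co-cultured with PBMC under LPS stimulation, chemical exposure 24 h; cell-surface CD69 measured by ELISA and fitted in the positive direction versus DMSO.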

The test system of another assay is IYD (gene 389434). The assay can be described thus: CCTE_GLTED_hIYD: CCTE's human Iodotyrosine Deiodinase (xIYD) Inhibition Assay, Great Lakes Toxicology and Ecology Division (GLTED) Lab (AID 2284317; active means hit-call score of the fitted dose curve at least 0.9, where 1 is the maximum;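 further: cell-free human IYD enzyme made in baculovirus insect cells; iodide freed from monoiodotyrosine measured by cerium arsenite color change at 420 nm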). Summed up: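 hIYD: baculovirus-expressed human IYD deiodinated monoiodotyrosine for 3 h with test chemical; free iodide was measured by Sandell-Kolthoff absorbance at 420 nm and normalized to MNT and DMSO/NaOH controls.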

Another assay deals with TTR (gene 7276). The assay can be described thus: CCTE_GLTED_hTTR_0.5uM: CCTE's human Transthyretin (hTTR) Inhibition Assay, with 0.5uM TTR, Great Lakes Toxicology and Ecology Division (GLTED) Lab (AID 2284320). A digest of the protocol:
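Cell-free displacement assay in which human TTR at 0.5 uM was incubated with test chemical for 2 h. Displacement of the ANSA probe was read by fluorescence at 380 nm excitation/475 nm emission. Loss of signal was fitted in the positive direction versus DMSO.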

The nature of assay [9]: Tanguay_ZF_120hpf_MO24: Oregon State University Tanguay Lab 24 Hour Post-fertilization zebrafish Assay for Mortality (AID 2284389). A digest of the protocol:
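Dechorionated wild-type zebrafish embryos, 1 per well, statically exposed from 6 hpf at 28C, 0.64% DMSO final. Mortality scored as binary present/absent at 24 hpf by brightfield microscopy, relative to DMSO.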

Assay [10] can be described thus: CCTE_Mundy_HCI_iCellGluta_NOG_NeuriteLength: CCTE's Neurite Outgrowth Assay in iCellGluta cells for Neurite Length, Mundy Lab (AID 2284318; active means hit-call score of the fitted dose curve at least 0.9, where 1 is the maximum). A digest of the protocol:
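Automated high-content imaging of betaIII-tubulin (Alexa Fluor-488) and Hoechst-stained cells gave neurite length, normalized to the DMSO baseline.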

The nature of assay [11]: CCTE_Mundy_HCI_iCellGluta_NOG_NeuronCount: CCTE's Neurite Outgrowth Assay in iCellGluta cells for Neuron Count, Mundy Lab (AID 2284340; active means hit-call score of the fitted dose curve at least 0.9, where 1 is the maximum;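 further: cells fixed about 48 h after compound addition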). A digest of the protocol:
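Neuron count read by automated high-content imaging of Hoechst 33342 and betaIII-tubulin/Alexa Fluor-488 labelling in human iPSC glutamatergic neurons. Activity fitted relative to DMSO.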

Assay [12] in a line: CCTE_Mundy_HCI_iCellGluta_NOG_NeuriteCount: CCTE's Neurite Outgrowth Assay in iCellGluta cells for Neurite Count, Mundy Lab (AID 2284342; active means hit-call score of the fitted dose curve at least 0.9, where 1 is the maximum;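 further: chemical exposure about 48 hours starting 2 hours after plating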).

E-selectin (Homo sapiens), sequence (P16581 whole entry, looked up): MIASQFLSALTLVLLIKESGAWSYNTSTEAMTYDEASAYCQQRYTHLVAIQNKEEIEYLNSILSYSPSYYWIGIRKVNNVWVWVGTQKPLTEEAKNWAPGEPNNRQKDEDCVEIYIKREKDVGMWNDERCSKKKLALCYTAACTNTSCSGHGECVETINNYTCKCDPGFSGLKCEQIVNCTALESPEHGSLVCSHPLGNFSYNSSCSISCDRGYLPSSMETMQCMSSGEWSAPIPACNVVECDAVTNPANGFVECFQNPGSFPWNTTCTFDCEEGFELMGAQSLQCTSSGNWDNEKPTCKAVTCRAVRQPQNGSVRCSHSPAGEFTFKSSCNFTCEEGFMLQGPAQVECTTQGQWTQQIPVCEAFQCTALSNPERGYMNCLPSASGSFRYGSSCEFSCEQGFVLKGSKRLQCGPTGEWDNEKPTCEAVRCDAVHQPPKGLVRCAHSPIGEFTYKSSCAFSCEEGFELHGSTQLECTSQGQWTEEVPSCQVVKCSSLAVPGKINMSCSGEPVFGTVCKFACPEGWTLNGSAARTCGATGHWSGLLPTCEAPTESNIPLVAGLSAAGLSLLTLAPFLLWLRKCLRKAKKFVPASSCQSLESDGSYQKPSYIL

Turning to `O=S(=O)(Cl)C(F)(F)C(F)(F)C(F)(F)C(F)(F)C(F)(F)C(F)(F)C(F)(F)C(F)(F)F`, the outcome in the assay with CD40, CD40 (gene 958) is “inactive”; in assay [1], “inactive”; in assay [2], “inactive”; in assay [3], “inactive”; in assay [4], “inactive”; in [5], “inactive”. The outcome in [6] is “inactive”; in [7] it was “inactive”; in assay [8], “inactive”; with CD69, CD69 (gene 969), “inactive”; in assay [9], “inactive”. For the same compound, the AC50 in [6] is 54.1 µM (active); in the assay with IYD (gene 389434), 100000 nM (active); with TTR (gene 7276), 234 nM (active).
Regarding `NS(=O)(=O)C(F)(F)C(F)(F)C(F)(F)C(F)(F)C(F)(F)C(F)(F)F`, the AC50 with CD40, CD40 (gene 958) is 39.5 µM (active) and 25.4 µM (active); in assay [1], 54600 nM (active); in assay [2], 6980 nM (active); in [3], 30 µM (active) and 21.3 µM (active); in [5], 4340 nM (active); in assay [6] it was 28.1 µM (active) and 22.7 µM (active). Also, the AC50 with CD69, CD69 (gene 969) is 26 µM (active) and 22.3 µM (active); in the assay on TTR (gene 7276), 329 nM (active). For the same compound, the outcome in [1], in assay [2], in [4], in assay [5], in assay [7] and in assay [8] was inactive. The result in assay [9] was inactive.
Regarding `OCCCCC(F)(F)C(F)(F)C(F)(F)C(F)(F)F`, the outcome with CD40, CD40 (gene 958) is “inactive”; in assay [1] it was “inactive”; in [2] it was “inactive”; in [3], “inactive”; in assay [4], “inactive”; in assay [5] it was “inactive”. Further, the outcome in [6] was “inactive”; in assay [7], “inactive”; in assay [8] it was “inactive”; with CD69, CD69 (gene 969) it was “inactive”; in [10], “inactive”; in assay [11] it was “inactive”. Also, the outcome in assay [12] and in assay [9] was inactive.
As for `FC(F)(F)C(F)(F)C(F)(F)C(F)(F)C(F)(F)C(F)(F)CC[Si](Cl)(Cl)Cl`, the outcome is “inactive” with CD40, CD40 (gene 958); “inactive” in assay [1]; “inactive” in assay [2]; “inactive” in assay [3]; “inactive” in assay [4]; “inactive” in assay [5]. For the same compound, the outcome was “inactive” in [6]; “inactive” in assay [7]; “inactive” in [8]; “inactive” in the assay with CD69, CD69 (gene 969); “inactive” in assay [9]. The results for the AC50 in assay [1] and in [7] were 519 nM (active) and 51.4 nM (active), respectively.
`FC(F)(F)C(F)(F)C(F)(F)CC1CO1` (stereo not given): the outcome with CD40, CD40 (gene 958) is “inactive”; in assay [1], “inactive”; in assay [2] it was “inactive”; in assay [3] it was “inactive”; in assay [4], “inactive”; in assay [5] it was “inactive”. Also, the outcome in [6] is “inactive”; in assay [7], “inactive”; in assay [8], “inactive”; with CD69, CD69 (gene 969), “inactive”; in assay [9], “inactive”. In addition, the AC50 in assay [1] is 1970 nM (active).
For `C[Si](Cl)(Cl)CCC(F)(F)C(F)(F)C(F)(F)C(F)(F)C(F)(F)C(F)(F)F`, the outcome with CD40, CD40 (gene 958) was “inactive”; in assay [1], “inactive”; in [2], “inactive”; in assay [3], “inactive”; in assay [4], “inactive”; in assay [5] it was “inactive”. Also, the outcome in [6] was “inactive”; in assay [7] it was “inactive”; in assay [8], “inactive”; in the assay with CD69, CD69 (gene 969), “inactive”; in assay [9] it was “inactive”. Further, in assay [1], the AC50 was 236 nM (active).

The AC50 is the midpoint of the concentration-response curve, whichever way the signal moves.
